# In PubChem BioAssay (Tox21):
# Where “and” joins values, the source holds several entries; their conditions need not be identical. Equal entries are not always repeated. Inconclusive results are not listed. Calls of active or inactive are those of the source. Calls come from the whole dose curve; as a rule, active = well fitted activation curve with a large enough effect in the signal ratio in the repeat runs (not every such curve was filed as active); inconclusive = weak or mixed curves, or effect the other way; inactive = no such curve, though single readings can be large or run the other way; the % refers to the signal ratio.
# Experiment: qHTS assay for small molecule agonists of the antioxidant response element (ARE) signaling pathway (AID 743202)
# Details: HepG2 ARE-bla reporter, beta-lactamase FRET, 16 h; series mostly up to 73.3 µM; activation: at the top concentration
# Text: U.S. Tox21 Program National Center for Advancing Translational Sciences [NCATS] NIH Chemical Genomics Center [NCGC] U.S. Environmental Protection Agency [EPA] National Institutes of Environmental Health Sciences [NIEHS] National Toxicology Program [NTP] U.S. Food and Drug Administration [FDA] Tox21 Assay Overview: Oxidative stress has been implicated in the pathogenesis of a variety of diseases ranging from cancer to neurodegeneration. The antioxidant response element (ARE) signaling pathway plays an important role in the amelioration of oxidative stress. The CellSensor ARE-bla HepG2 cell line (Invitrogen) can be used for analyzing the Nrf2/antioxidant response signaling pathway. Nrf2 (NF-E2-related factor 2) and Nrf1 are transcription factors that bind to AREs and activate these genes. The CellSensor ARE-bla Hep G2 cell line contains a beta-lactamase reporter gene under control of the Antioxidant Response Element (ARE) stably integrated into HepG2 cells. The activation of the report gene under culture conditions can be detected by fluorescence intensity. This cell line has been used to screen the Tox21 10K compound library to identify agonists that induce oxidative stress.
# Tox21 Assay Protocol Summary: The ARE-bla cells were dispensed at 2,000 cells/5 ul/well in 1536-well black wall/clear bottom plates using a Multidrop dispenser. After the assay plates were incubated at a 37 C/5% CO2 incubator for 5 hours, 23 nL of compounds dissolved in DMSO, positive controls or DMSO only was transferred to the assay plate by a pin tool. The plates were incubated at 37 C for 16 hours. After 1 uL of LiveBLAzer B/G FRET substrate was added using a Flying Reagent Dispenser, the plates were incubated at room temperature for 2 hours, and fluorescence intensity was measured by an Envision plate reader.
# % is set by controls: 0 for no effect and ±100 for the full control effect; potency is the fitted concentration of half-maximal effect.
SMILES,Potency,activation
Cc1c(COC(=O)[C@@H]2[C@H](/C=C(\Cl)C(F)(F)F)C2(C)C)cccc1-c1ccccc1,inactive,–
CCN(CC)C(=O)/C(Cl)=C(\C)OP(=O)(OC)OC,–,0.267% [at 94.8 µM] (inactive)
CCc1cccc(CC)c1N(COC)C(=O)CCl,4.19 µM (active) and 4.86 µM (active),–
O=[N+]([O-])c1c(Cl)c(Cl)c(Cl)c(Cl)c1Cl,24.2 µM (active),–
ClC1C(Cl)C(Cl)C(Cl)C(Cl)C1Cl (stereo not given),inactive,–
Cc1ccc(N)c(N)c1,8.66 µM (active) and 10.9 µM (active),–
CC(C)(OOC(C)(C)c1ccccc1)c1ccccc1,–,5.67% (inactive)
CCOC(=S)S,–,14.2% (inactive)
CCC(C)c1ccc(O)cc1 (stereo not given),–,2.48% (inactive)
CCCCC(CC)COC(=O)c1ccc(C(=O)OCC(CC)CCCC)c(C(=O)OCC(CC)CCCC)c1 (stereo not given),–,-0.449% (inactive)
CCN(N=O)C(N)=O,inactive,–
C=C(C)C(=O)OCC1CO1 (stereo not given),–,-3.6% (inactive)
CC(C)c1ccc(CO)cc1,inactive,–
c1ccc(-c2cccc(-c3ccccc3)c2)cc1,–,-15.1% (inactive)
C=C(C)[C@H]1Cc2c(ccc3c2O[C@@H]2COc4cc(OC)c(OC)cc4[C@@H]2C3=O)O1,0.0077 µM (active),–
NCc1cccnc1,inactive,–
Clc1nc(Cl)nc(Cl)n1,inactive,–
CCCCCCCCC(=O)NCc1ccc(O)c(OC)c1,–,19.9% (inactive)
c1ccc(N=Nc2ccccc2)cc1,inactive,–
C=CCc1ccc(OC)cc1,inactive,–

SMILES,Potency,activation
Oc1cc(Cl)ccc1Cl,–,11.4% (inactive)
S=C1NCCN1,–,-6.76% (inactive)
NNC(N)=S,–,15.7% (inactive)
C=CCN(CC=C)C(=O)C(Cl)Cl,inactive,–
O=C(NC(=O)c1c(F)cccc1F)Nc1ccc(Cl)cc1,–,-3.87% (inactive)
N#CC(Br)Br,34.2 µM (active),–
O=Cc1ccco1,–,5.61% (inactive)
CCCCN(CCCC)N=O,inactive,–
CC(C)(c1cc(Cl)c(O)c(Cl)c1)c1cc(Cl)c(O)c(Cl)c1,15.4 µM (active) and 19.3 µM (active),–
Nc1ccncc1,inactive,–
C#CCOS(=O)OC1CCCCC1Oc1ccc(C(C)(C)C)cc1 (stereo not given),970 nM (active) and 1.72 µM (active),–
CC(O)CCO (stereo not given),–,-3.93% [at 94.8 µM] (inactive)
Cc1cc(Cl)ccc1OCCCC(=O)O,inactive,–
Oc1ccc(-c2ccccc2)cc1,53.8 µM (active) and 21.7 µM (active),–
O=[N+]([O-])c1ccc(O)c([N+](=O)[O-])c1,48.8 µM (active),–
Brc1ccc(Oc2cc(Br)c(Br)cc2Br)c(Br)c1,inactive,–
Cc1cccc(N)c1N,9.36 µM (active) and 17.2 µM (active),–
CCN(CC)N=O,inactive,–
C[C@]12CCC(=O)C[C@@H]1CC[C@@H]1[C@@H]2CC[C@]2(C)[C@@H](O)CC[C@@H]12,27 µM (active),–
Nn1cnnc1,inactive,–
